Assay results reported in PubChem BioAssay (EPA / NIEHS).
The source made the active and inactive calls. How the source made its calls, unless noted: active means hit-call score of the fitted dose curve at least 0.9, where 1 is the maximum; inconclusive means response in the unintended direction; inactive means score below 0.9.

target: Estrogen receptor beta (Homo sapiens) (UniProt Q92731); assay: OT_ER_ERbERb_1440: Odyssey Thera (OT) 24-hour HEK293T Protein-Complementation Assay for Estrogen Receptor-beta/-beta Homodimer (AID 2283380);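 further: fluorescence gain from ER beta LBD homodimer complementation read by laser scanning cytometry; scored as signal increase over DMSO baseline for both agonists and antagonists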
Sequence (Q92731 whole entry, looked up, the tested form may be a part): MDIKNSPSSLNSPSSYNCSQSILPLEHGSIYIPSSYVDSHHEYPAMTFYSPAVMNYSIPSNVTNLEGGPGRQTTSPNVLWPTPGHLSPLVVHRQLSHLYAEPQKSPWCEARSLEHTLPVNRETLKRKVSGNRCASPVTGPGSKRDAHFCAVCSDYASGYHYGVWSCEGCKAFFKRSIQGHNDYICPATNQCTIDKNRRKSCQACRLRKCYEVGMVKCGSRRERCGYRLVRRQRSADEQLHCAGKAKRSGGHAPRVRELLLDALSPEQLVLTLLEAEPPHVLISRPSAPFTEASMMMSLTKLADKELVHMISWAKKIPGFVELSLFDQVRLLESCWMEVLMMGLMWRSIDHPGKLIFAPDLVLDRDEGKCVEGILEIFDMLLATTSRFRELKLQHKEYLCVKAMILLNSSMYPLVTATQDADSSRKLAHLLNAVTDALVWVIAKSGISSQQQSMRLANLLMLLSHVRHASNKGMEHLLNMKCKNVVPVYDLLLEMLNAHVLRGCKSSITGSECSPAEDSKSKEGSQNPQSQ
Procedure, shortened: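 HEK293T cells stably expressing human ER-beta LBD (aa 310-547) PCA homodimer pair, dosed 24 h; formaldehyde-fixed, Draq5-stained. Readout: increase in nuclear (agonist) or nuclear plus cytoplasmic (antagonist) fluorescence intensity versus DMSO, gain-of-signal fitting.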

outcome, inactive:
CC(=O)OC1CC(C)OC(C)O1 (stereo not drawn), CC(C)(O)c1ccc(CNC(=O)c2cccnc2Oc2ccc(F)cc2)cc1, CCCCOC(=O)CCCCC(=O)OCCCC, NC=O, CC(=O)OCC(COC(C)=O)OC(C)=O, CN(C)CCCN1c2ccccc2Sc2ccc(Cl)cc21, CC(N)=O, C/C=C/C=C/C(=O)O

target: Estrogen receptor (Homo sapiens) (UniProt P03372); assay: OT_ERa_GFPERaERE_0480: Odyssey Thera (OT) 8-hour HeLa Transcription Induction Assay for Estrogen Receptor (AID 2283381; active means hit-call score of the fitted dose curve at least 0.9, where 1 is the maximum; inactive means score below 0.9)
Sequence (P03372 whole entry, looked up): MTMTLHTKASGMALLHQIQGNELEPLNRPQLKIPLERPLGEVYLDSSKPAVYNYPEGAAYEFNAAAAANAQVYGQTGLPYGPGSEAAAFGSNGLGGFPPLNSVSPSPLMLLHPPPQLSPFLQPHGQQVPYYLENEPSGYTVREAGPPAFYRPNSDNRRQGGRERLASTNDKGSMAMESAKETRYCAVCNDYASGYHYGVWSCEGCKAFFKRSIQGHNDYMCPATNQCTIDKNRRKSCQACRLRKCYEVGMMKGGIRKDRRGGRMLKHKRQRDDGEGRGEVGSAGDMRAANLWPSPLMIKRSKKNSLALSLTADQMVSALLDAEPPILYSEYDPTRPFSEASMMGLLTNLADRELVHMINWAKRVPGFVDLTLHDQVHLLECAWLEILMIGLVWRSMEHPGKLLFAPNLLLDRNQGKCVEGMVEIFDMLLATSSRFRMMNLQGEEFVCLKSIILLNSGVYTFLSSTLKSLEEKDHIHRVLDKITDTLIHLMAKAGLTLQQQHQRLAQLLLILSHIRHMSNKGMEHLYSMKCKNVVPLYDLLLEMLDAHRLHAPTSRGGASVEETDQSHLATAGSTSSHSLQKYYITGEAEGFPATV
Procedure, shortened: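 HeLa cells expressing GFP reporter under estrogen response element, imaged 8 h after dosing. GFP induction quantified by high-content fluorescence microscopy image analysis; gain of signal fitted versus DMSO.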

outcome, inactive:
O=C(O)CN(CC(=O)O)CC(=O)O, c1ccc2occc2c1, O=C(O)c1[nH]n(-c2ccc(S(=O)(=O)O)cc2)c(=O)c1N=Nc1ccc(S(=O)(=O)O)cc1, CC(C)c1cccc(C(C)C)c1, COC(=O)CCC(=O)OC

target: Estrogen receptor (Homo sapiens) (UniProt P03372); assay: OT_ERa_GFPERaERE_0120: Odyssey Thera (OT) 2-hour HeLa Transcription Induction Assay for Estrogen Receptor (AID 2283382)
Procedure, shortened: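 HeLa cells were dosed for 2 h, then GFP reporter induction was quantified by fluorescence microscopy with high-content image analysis. Gain of signal fitted against DMSO baseline.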

outcome, inactive:
O=C(O)CN(CC(=O)O)CC(=O)O, c1ccc2occc2c1, O=C(O)c1[nH]n(-c2ccc(S(=O)(=O)O)cc2)c(=O)c1N=Nc1ccc(S(=O)(=O)O)cc1, CC(C)c1cccc(C(C)C)c1, COC(=O)CCC(=O)OC
